{
  "source": "PubChem BioAssay (NCATS)",
  "key": {"[1]": {"target": "Bile acid receptor (Homo sapiens) (UniProt Q96RI1)", "sequence (Q96RI1 whole entry, looked up)": "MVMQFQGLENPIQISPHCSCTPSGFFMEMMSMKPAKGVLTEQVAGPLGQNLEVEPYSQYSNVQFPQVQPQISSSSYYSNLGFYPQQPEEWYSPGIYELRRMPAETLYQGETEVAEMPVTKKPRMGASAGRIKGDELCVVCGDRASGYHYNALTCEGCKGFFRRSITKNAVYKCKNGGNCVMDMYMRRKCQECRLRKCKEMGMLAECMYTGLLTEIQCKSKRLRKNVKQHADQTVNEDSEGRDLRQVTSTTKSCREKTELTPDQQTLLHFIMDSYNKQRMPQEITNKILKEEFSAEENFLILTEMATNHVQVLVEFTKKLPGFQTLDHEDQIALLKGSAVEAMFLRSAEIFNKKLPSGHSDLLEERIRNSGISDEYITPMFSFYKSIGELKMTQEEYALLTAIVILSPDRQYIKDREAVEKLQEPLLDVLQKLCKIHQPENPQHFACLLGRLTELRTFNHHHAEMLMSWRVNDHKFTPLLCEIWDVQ", "assay": "qHTS assay for small molecule agonists of farnesoid X receptor signaling (AID 588527)", "conditions": "HEK293T FXR-UAS-bla, beta-lactamase ratio, 16 h; stronger effect = higher value", "method_in_brief": "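FXR-UAS-bla HEK293T cells (10% dialyzed FBS) preincubated 5-7 h at 37 C, then compounds at up to 92 uM for 16 h at 37 C. CCF4 beta-lactamase read-out after 2 h RT. Normalized to chenodeoxycholic acid (100 uM) and DMSO; Hill fit gave EC50 and efficacy.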"}, "[2]": {"target": "Peroxisome proliferator-activated receptor delta (Homo sapiens) (UniProt Q03181)", "sequence (Q03181 whole entry, looked up)": "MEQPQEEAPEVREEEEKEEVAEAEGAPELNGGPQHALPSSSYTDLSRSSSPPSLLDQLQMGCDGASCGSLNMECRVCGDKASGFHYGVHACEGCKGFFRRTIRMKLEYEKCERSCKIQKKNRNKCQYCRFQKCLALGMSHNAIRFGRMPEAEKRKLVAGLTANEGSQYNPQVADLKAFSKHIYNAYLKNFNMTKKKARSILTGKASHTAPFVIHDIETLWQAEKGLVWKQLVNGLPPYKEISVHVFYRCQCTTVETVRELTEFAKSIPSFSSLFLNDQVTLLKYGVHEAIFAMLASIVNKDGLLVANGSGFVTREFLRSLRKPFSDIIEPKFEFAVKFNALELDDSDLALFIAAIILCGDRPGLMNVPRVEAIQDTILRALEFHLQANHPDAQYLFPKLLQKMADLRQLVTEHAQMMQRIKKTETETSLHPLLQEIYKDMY", "assay": "qHTS assay for small molecule agonists of peroxisome proliferator-activated receptor delta signaling (AID 588534)", "conditions": "HEK293T PPARdelta-UAS-bla, beta-lactamase ratio, 18 h; series mostly up to 76.7 µM", "method_in_brief": "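Agonist-mode beta-lactamase reporter readout (CCF4 dye, 2 h at RT) after 18 h at 37 °C exposure to a titration; Hill-equation fitting gave EC50 and maximal response.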"}, "[3]": {"target": "Glucocorticoid receptor (Homo sapiens) (UniProt P04150)", "sequence (P04150 whole entry, looked up)": "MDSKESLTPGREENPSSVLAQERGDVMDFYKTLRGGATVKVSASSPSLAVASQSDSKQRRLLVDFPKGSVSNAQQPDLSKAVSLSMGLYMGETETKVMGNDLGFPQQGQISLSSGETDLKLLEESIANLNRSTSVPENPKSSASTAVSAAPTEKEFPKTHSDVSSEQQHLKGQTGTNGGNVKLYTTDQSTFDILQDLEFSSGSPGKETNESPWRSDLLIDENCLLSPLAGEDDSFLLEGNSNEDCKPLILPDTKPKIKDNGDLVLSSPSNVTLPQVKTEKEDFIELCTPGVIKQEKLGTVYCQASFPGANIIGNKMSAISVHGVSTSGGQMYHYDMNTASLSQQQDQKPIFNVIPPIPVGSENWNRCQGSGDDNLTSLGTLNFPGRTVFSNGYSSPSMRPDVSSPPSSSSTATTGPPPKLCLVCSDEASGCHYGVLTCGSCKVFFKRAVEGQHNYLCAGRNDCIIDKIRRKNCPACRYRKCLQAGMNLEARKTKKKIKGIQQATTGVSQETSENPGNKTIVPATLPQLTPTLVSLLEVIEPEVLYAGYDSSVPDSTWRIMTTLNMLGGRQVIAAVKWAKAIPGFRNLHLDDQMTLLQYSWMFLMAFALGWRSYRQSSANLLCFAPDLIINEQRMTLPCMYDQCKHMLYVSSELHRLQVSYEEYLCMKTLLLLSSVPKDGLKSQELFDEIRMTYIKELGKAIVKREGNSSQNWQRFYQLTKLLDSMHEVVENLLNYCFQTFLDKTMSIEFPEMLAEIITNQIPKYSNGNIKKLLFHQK", "assay": "qHTS assay for small molecule agonists of glucocorticoid receptor signaling (AID 588532; active means well fitted curve in the direction sought with a large enough effect in the signal ratio, with a control signal flat; the % refers to the signal ratio)", "conditions": "HeLa MMTV-bla, beta-lactamase ratio, agonist, 18 h; stronger effect = higher value; percent of dexamethasone control, DMSO zero", "method_in_brief": "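Titration series, up to 92 uM, applied to GRE-bla HeLa cells for 18 h at 37 C. Detection by CCF4 FRET substrate after 2 h at RT.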"}, "[4]": {"target": "Glucocorticoid receptor (Homo sapiens) (UniProt P04150)", "assay": "qHTS assay for small molecule antagonists of glucocorticoid receptor signaling (AID 588533; active means well fitted inhibition curve with a large enough effect in the signal ratio, with a control signal flat, not every such curve was filed as active; the % refers to the signal ratio)", "conditions": "HeLa MMTV-bla, GRE beta-lactamase ratio, antagonist mode, 18 h; series mostly up to 76.8 µM", "method_in_brief": "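Antagonist-mode qHTS: compound titrations added to GRE-bla HeLa cells, then dexamethasone 2 nM final; 18 h, 37 C. CCF4 FRET fluorescence normalized to dexamethasone and DMSO; IC50 from Hill fit.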"}, "[5]": {"assay": "qHTS assay for small molecule antagonists of peroxisome proliferator-activated receptor delta signaling (AID 588535; active means well fitted inhibition curve with a large enough effect in the signal ratio, with a control signal flat, not every such curve was filed as active; the % refers to the signal ratio;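 on max response: cells co-treated with a PPAR-delta agonist as stimulator during compound exposure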)", "conditions": "HEK293T PPARd-UAS-bla, beta-lactamase FRET ratio, 18 h; 460 nm channel", "method_in_brief": "(§1)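 Inhibition of PPAR-delta response element-driven beta-lactamase expression is measured in HEK293T cells exposed to a compound titration series for 18 hrs at 37 C. Half-maximal inhibition comes from Hill equation fitting.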"}, "[6]": {"target": "Peroxisome proliferator-activated receptor delta (Homo sapiens) (UniProt Q03181)", "assay": "qHTS assay for small molecule antagonists of peroxisome proliferator-activated receptor delta signaling (AID 588535)", "conditions": "HEK293T PPARd-UAS-bla, beta-lactamase FRET ratio, 18 h; series mostly up to 76.7 µM", "method_in_brief": "as §1"}, "[7]": {"target": "Peroxisome proliferator-activated receptor gamma (Homo sapiens) (UniProt P37231)", "sequence (P37231 whole entry, looked up)": "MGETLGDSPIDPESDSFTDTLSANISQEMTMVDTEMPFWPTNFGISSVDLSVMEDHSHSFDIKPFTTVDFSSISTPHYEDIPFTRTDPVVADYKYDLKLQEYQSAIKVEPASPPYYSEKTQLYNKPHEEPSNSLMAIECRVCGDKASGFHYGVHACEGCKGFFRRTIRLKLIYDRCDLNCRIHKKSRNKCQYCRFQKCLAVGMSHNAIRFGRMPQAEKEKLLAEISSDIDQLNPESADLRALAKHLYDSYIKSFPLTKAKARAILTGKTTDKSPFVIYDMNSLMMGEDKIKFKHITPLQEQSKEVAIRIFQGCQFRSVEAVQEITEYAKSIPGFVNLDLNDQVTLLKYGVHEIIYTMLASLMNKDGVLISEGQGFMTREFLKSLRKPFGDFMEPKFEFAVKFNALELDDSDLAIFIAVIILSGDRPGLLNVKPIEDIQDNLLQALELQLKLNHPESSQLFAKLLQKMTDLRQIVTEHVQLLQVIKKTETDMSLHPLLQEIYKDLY", "assay": "qHTS assay for small molecule agonists of peroxisome proliferator-activated receptor gamma signaling (AID 588536; active means well fitted curve in the direction sought with a large enough effect in the signal ratio, with a control signal flat, not every such curve was filed as active; the % refers to the signal ratio)", "conditions": "HEK293 PPARg-UAS-bla, beta-lactamase ratio, 16 h, percent of rosiglitazone response, DMSO as zero; series mostly up to 76.7 µM", "method_in_brief": "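Cells were plated and held 6–6.5 h at 37 C, then compounds were added as a titration series. After a further 16 h, CCF4 dye was loaded for 2 h at room temperature and emission at 460/530 nm recorded.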"}},
  "note": "Values joined by “and” are separate entries in the source; they are usually repeats but may differ in a detail not shown here. Equal values may be shown once. Results filed as inconclusive are left out. A call without a number means that no potency is given here. Active and inactive are the calls of the source. Unless noted, the call rests on the fitted dose curve.",
  "data": [
    {"smiles": "Cc1ncc(CO)c(CO)c1O", "values": [
      {"measurement": "activation", "setting": "[1]", "value": "-0.349% (inactive)"}
    ]},
    {"smiles": "Oc1ccccc1", "values": [
      {"measurement": "activation", "setting": "[1]", "value": "0.295% (inactive) and -0.629% (inactive) and -5.57% (inactive)"}
    ]},
    {"smiles": "Nc1ccc(S(=O)(=O)c2ccc(N)cc2)cc1", "values": [
      {"measurement": "activation", "setting": "[1]", "value": "5.45% (inactive) and -0.614% (inactive)"},
      {"measurement": "outcome", "setting": "[2]", "value": "inactive"}
    ]},
    {"smiles": "Cc1cc(NS(=O)(=O)c2ccc(N)cc2)no1", "values": [
      {"measurement": "activation", "setting": "[1]", "value": "-1.53% (inactive)"}
    ]},
    {"smiles": "O=C(O)c1ccc(S(=O)(=O)N(Cl)Cl)cc1", "values": [
      {"measurement": "activation", "setting": "[1]", "value": "0.222% (inactive)"}
    ]},
    {"smiles": "O=C(O)Cc1cccc2ccccc12", "values": [
      {"measurement": "activation", "setting": "[1]", "value": "-0.869% (inactive) and 1.54% (inactive)"},
      {"measurement": "outcome", "setting": "[2]", "value": "inactive"}
    ]},
    {"smiles": "CCCCCCCC(=O)OCC(COC(=O)CCCCCCC)OC(=O)CCCCCCC", "values": [
      {"measurement": "activation", "setting": "[1]", "value": "-2.1% (inactive)"}
    ]},
    {"smiles": "S=P(N1CC1)(N1CC1)N1CC1", "values": [
      {"measurement": "activation", "setting": "[1]", "value": "4.46% (inactive)"},
      {"measurement": "outcome", "setting": "[2]", "value": "inactive"}
    ]},
    {"smiles": "COc1ccc2[nH]cc(CCNC(C)=O)c2c1", "values": [
      {"measurement": "activation", "setting": "[1]", "value": "0.0339% (inactive) and -2.2% (inactive) and -1.63% (inactive)"},
      {"measurement": "outcome", "setting": "[2]", "value": "inactive"}
    ]},
    {"smiles": "NCCc1ccc(O)cc1", "values": [
      {"measurement": "activation", "setting": "[3]", "value": "18.1% (inactive)"},
      {"measurement": "Potency", "setting": "[4]", "value": "inactive"},
      {"measurement": "max response", "setting": "[5]", "value": -1.35, "unit": "%"},
      {"measurement": "outcome", "setting": "[6]", "value": "inactive"},
      {"measurement": "outcome", "setting": "[7]", "value": "inactive"}
    ]},
    {"smiles": "O=C(O)c1cc(=O)[nH]c(=O)[nH]1", "values": [
      {"measurement": "outcome", "setting": "[2]", "value": "inactive"}
    ]},
    {"smiles": "CCCCCCCCCCCCCCCC(=O)OC(C)C", "values": [
      {"measurement": "outcome", "setting": "[2]", "value": "inactive"}
    ]},
    {"smiles": "C=CCc1ccc(O)c(OC)c1", "values": [
      {"measurement": "outcome", "setting": "[2]", "value": "inactive"}
    ]},
    {"smiles": "CCCCCCCCCCCCCCCCCCO", "values": [
      {"measurement": "outcome", "setting": "[2]", "value": "inactive"}
    ]},
    {"smiles": "COc1ccc(O)cc1", "values": [
      {"measurement": "outcome", "setting": "[2]", "value": "inactive"}
    ]},
    {"smiles": "Nc1ccc([As](=O)(O)O)cc1", "values": [
      {"measurement": "max response", "setting": "[5]", "value": -12.8, "unit": "%"},
      {"measurement": "outcome", "setting": "[6]", "value": "inactive"},
      {"measurement": "outcome", "setting": "[7]", "value": "inactive"}
    ]},
    {"smiles": "Cc1cc(O)cc(C)c1Cl", "values": [
      {"measurement": "outcome", "setting": "[2]", "value": "inactive"}
    ]},
    {"smiles": "O=C(c1ccccc1)C(O)c1ccccc1", "note": "(stereo not drawn)", "values": [
      {"measurement": "outcome", "setting": "[2]", "value": "inactive"}
    ]},
    {"smiles": "N[C@@H](Cc1cc(I)c(Oc2ccc(O)c(I)c2)c(I)c1)C(=O)O", "values": [
      {"measurement": "outcome", "setting": "[2]", "value": "inactive"}
    ]},
    {"smiles": "COC(=O)c1ccc(O)cc1", "values": [
      {"measurement": "outcome", "setting": "[2]", "value": "inactive"}
    ]},
    {"smiles": "CC(C)NC(C)C", "values": [
      {"measurement": "activation", "setting": "[3]", "value": "-3.7% (inactive)"},
      {"measurement": "Potency", "setting": "[4]", "value": "inactive"},
      {"measurement": "outcome", "setting": "[2]", "value": "inactive"},
      {"measurement": "outcome", "setting": "[7]", "value": "inactive"}
    ]},
    {"smiles": "Oc1ccc(Cl)cc1", "values": [
      {"measurement": "max response", "setting": "[5]", "value": -18.6, "unit": "%"},
      {"measurement": "outcome", "setting": "[6]", "value": "inactive"},
      {"measurement": "outcome", "setting": "[7]", "value": "inactive"}
    ]},
    {"smiles": "O=C(O)CCCCC1CCSS1", "note": "(stereo not drawn)", "values": [
      {"measurement": "outcome", "setting": "[2]", "value": "inactive"}
    ]},
    {"smiles": "O=C(OOC(=O)c1ccccc1)c1ccccc1", "values": [
      {"measurement": "outcome", "setting": "[2]", "value": "inactive"}
    ]},
    {"smiles": "CCCC(O)C(CC)CO", "note": "(stereo not drawn)", "values": [
      {"measurement": "outcome", "setting": "[2]", "value": "inactive"}
    ]},
    {"smiles": "Cc1nnc(NS(=O)(=O)c2ccc(N)cc2)s1", "values": [
      {"measurement": "outcome", "setting": "[2]", "value": "inactive"}
    ]},
    {"smiles": "CO/N=C(/C(=O)N[C@@H]1C(=O)N2C(C(=O)O)=C(COC(N)=O)CS[C@H]12)c1ccco1", "values": [
      {"measurement": "outcome", "setting": "[2]", "value": "inactive"}
    ]},
    {"smiles": "CCCCC(CC)COC(=O)c1ccccc1O", "note": "(stereo not drawn)", "values": [
      {"measurement": "outcome", "setting": "[2]", "value": "inactive"}
    ]},
    {"smiles": "CCOP(=S)(OCC)Oc1ccc2c(C)c(Cl)c(=O)oc2c1", "values": [
      {"measurement": "activation", "setting": "[3]", "value": "-1.75% (inactive)"},
      {"measurement": "outcome", "setting": "[2]", "value": "inactive"},
      {"measurement": "outcome", "setting": "[7]", "value": "inactive"}
    ]},
    {"smiles": "CC(=O)NS(=O)(=O)c1ccc(N)cc1", "values": [
      {"measurement": "outcome", "setting": "[2]", "value": "inactive"}
    ]},
    {"smiles": "CC(C)(C)CC(C)(C)c1ccc(O)c(-n2nc3ccccc3n2)c1", "values": [
      {"measurement": "outcome", "setting": "[2]", "value": "inactive"}
    ]}
  ]
}
